Data published in PubChem BioAssay AID1663 (Broad Institute, 2009).
About 660 (0.22%) of roughly 300,000 compounds were called active. This is one part of a sample in which actives are shown more often than they occur.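 The calls were made as follows: active = mean replicate score, as percent of positive control, at or above 50; inconclusive = mean below 50 but at least one replicate at or above 50; inactive = mean and every replicate below 50.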

Assay: inhibitors of platelet dense granule secretion, primary screen, cell-based, MLPCN, human platelets (AID 1663)
Settings: human platelet-rich plasma, SFLLRN dense granule ATP release, luminescence; stronger effect = higher value;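 compounds screened at 7.5 µM in platelet-rich plasma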

inhibition, inactive:
CCOC(=O)c1cnc2nc(SCc3ccccc3Cl)[nH]n2c1=O 3.83%
CNC(=O)C1CC(=O)N(Cc2ccc3c(c2)OCO3)C(=Nc2ccc(F)cc2)S1 (stereo not drawn) -5.44%
CCOC(CNC(=O)C(=O)NCC(c1ccco1)N1CCN(c2ccc(OC)cc2)CC1)OCC (stereo not drawn) -9.05%
CC(=O)Nc1ccc(S(=O)(=O)NCC2CCC(C(=O)NCCc3ccccc3)CC2)cc1 (stereo not drawn) -0.696%
COc1cccc(C(=O)NNC(=O)c2cccc(F)c2)c1 -6.44%
COC(=O)c1c(NC(=O)CN2C(=O)NC(CCc3ccccc3)C2=O)sc2c1CCCCC2 (stereo not drawn) -0.263%
O=C(CSc1ccc2nnc(-c3ccccc3)n2n1)N1CCCc2ccccc21 17.4%
COc1ccc(C(C(=O)NC(C)(C)C)N(Cc2ccc(F)cc2)C(=O)CCC(=O)Nc2cc(C)on2)cc1 (stereo not drawn) 2.89%
Cc1ccc(Oc2nc(-c3ccccn3)nc3ccccc23)cc1 7.76%
Cc1ccc(OCC(=O)Oc2ccccc2[N+](=O)[O-])cc1 -2.97%
O=C(Nc1ccn(Cc2ccccc2)n1)c1cccc(F)c1 7.39%
CCOC(=O)Cc1cc(=O)[nH]c(/N=C(\N)Nc2ccc(OC)cc2)n1 8.61%
CCOCCCN(C(=O)Cn1nnc(-c2ccc(OC)c(OC)c2)n1)C(CC)C(=O)NC1CCCC1 (stereo not drawn) 7.27%
O=C1c2ccccc2C2=Nc3ccccc3SC(c3ccccc3F)C12 (stereo not drawn) 2.23%
CCCC(=O)Nc1cccc(NC(=S)NC(=O)C(C)Oc2ccc(Cl)cc2Cl)c1 (stereo not drawn) 4.37%
O=C(Nc1ccc(S(=O)(=O)NCC2CCCO2)cc1)c1ccc(F)cc1 (stereo not drawn) -4.99%
Oc1ccc(CNc2ccccc2O)cc1 4.21%
COc1ccc(NC(=O)CC2C(=O)OCC3CCCCN32)cc1Cl (stereo not drawn) 7.17%
O=C(CN(C(=O)c1nsc(Cl)c1Cl)c1cccc(F)c1)NC1CCCC1 -4.29%
[O-][N+]12CCCCC1CCCC2CO (stereo not drawn) 4.81%
Cc1ccc(NS(=O)(=O)c2ccc(C(=O)NCCCN3CCOCC3)cc2)cc1 -3.44%
CCCCc1ccc(S(N)(=O)=O)cc1 5.59%
COc1ccc(NC(=O)CC(NC(C)c2ccccc2)C(=O)O)cc1 (stereo not drawn) -14.9%
O=C(O)CC/C(=C\c1cc2c(cc1Br)OCO2)c1nc2ccccc2s1 17.4%
O=S(=O)(c1ccccc1)N1CCc2ccccc21 2.42%
C=CCNCCCCOc1ccccc1 3.06%
CN1CCN(c2ccc(NC(=O)c3ccccc3)cc2)CC1 28.5%
OC(c1nc2ccccc2[nH]1)C(O)C(O)C(O)c1nc2ccccc2[nH]1 (stereo not drawn) -3.4%
CCN1CCN(C(=O)c2ccc(CN(c3ccc(C)c(C)c3)S(C)(=O)=O)cc2)CC1 3.03%
Cc1c(C#N)c(NC(=O)c2ccccc2)n(Cc2ccccc2)c1C -12.1%
CC1(C)CC[C@]2(C(=O)O)CC[C@]3(C)C(=CCC4[C@@]5(C)CC[C@H](O)C(C)(C)C5[C@H](O)C[C@]43C)[C@@H]2C1 (stereo partly drawn) 3.05%
O=C(Nc1ccn(Cc2ccccc2)n1)c1n[nH]c([N+](=O)[O-])c1Cl 0.241%
C=CCn1c(C)cc(C(=O)CN2C(=O)c3ccccc3C2=O)c1C 6.9%
Cc1ccc(S(=O)(=O)N2CCOCC2)cc1C(=O)OC1CCCCC1=O (stereo not drawn) -6.92%
COc1ccc(/C(C)=N/NC(=O)c2ccc3nc[nH]c3c2)cc1 8.86%
COc1cccc(CNC(=O)CCCC(=O)Nc2cccc([N+](=O)[O-])c2)c1 6.93%
COc1cc(/C=N/Nc2nn3cnnc3c3ccccc23)cc(OC)c1OC 11.5%
O=C(Nc1ccc(-n2cccn2)cc1)C1CCN(Cc2ccsc2)CC1 0.088%
Cc1cccnc1CCNC(=O)C1CCC(=O)N(Cc2cccc(F)c2)C1 (stereo not drawn) -10.1%
COC(=O)c1c(NC(=O)c2ccccc2F)sc2c1C(C(=O)OC)CC2 (stereo not drawn) 2.31%
CN=C1S/C(=C\c2c(OC)cc(OC)cc2OC)C(=O)N1C 10.3%
CCN(CC(=O)NCc1cccs1)S(=O)(=O)c1ccc(NC(C)=O)cc1 -21.6%
Cc1nc(CC(=O)NNS(=O)(=O)c2ccc(F)c(Cl)c2)cs1 12.2%
COc1ccccc1OCc1ccc(C(=O)N2CCN(C)CC2)o1 -1.97%
CC(C)=CCN1CCN(Cc2cc3ccccc3[nH]2)CC1CCO (stereo not drawn) 9.2%
COc1ccc(S(=O)(=O)NCCCc2ccccc2)cc1 16%
O=C(Nc1cccc(-c2cscn2)c1)C1CCN(Cc2ccsc2)CC1 -6.81%
Nc1nonc1-n1nnc(C(=O)N/N=C/c2ccc(Cl)cc2)c1-c1ccc2c(c1)OCO2 2.68%
O=C(Nc1nnc(C2CC2)s1)c1ccccn1 -0.73%
CC(=O)CCS(=O)(=O)c1ccc(C)c(C)c1 3.49%
Cn1cc([N+](=O)[O-])c(C(=O)Nc2ccc3c(c2)OCCO3)n1 31.8%
COc1ccc(C(=O)N2CCCC(C(=O)c3ccccc3OC)C2)cc1OC (stereo not drawn) 2.76%
COc1cccc(C(=O)Nc2ccc(N3CCN(C(=O)c4ccco4)CC3)cc2)c1 -47.4%
CCOc1ccc(C(=O)Nc2cccc(SC)c2)cc1 25.4%
CCOc1ccc(C(=O)Nc2ccc(S(=O)(=O)NCC3CCCO3)cc2)cc1OCC (stereo not drawn) -1.27%
C/C(=N\N=C(N)N)c1ccc(Cl)cc1 -7.88%
CC(C)Oc1ccc(CCc2n[nH]c(=S)n2Cc2ccccc2)cc1 -6.11%
O=C(N/N=C/c1ccccn1)c1cccc(NC(=O)c2ccc(Cl)cc2)c1 1.55%
COc1ccc(C(C)=O)cc1CN1C(=O)NC2(CCCCC2C)C1=O (stereo not drawn) -14.5%
COc1ccc(CNC(=O)c2cc(C(=O)C3CC3)c[nH]2)cc1 -3.25%
Cc1ccc2c(cnn2C(=O)CCC(=O)NC2CCCC2)c1 6.24%
Cc1ccc(NC(=O)CSCC(=O)Nc2sccc2C#N)cc1 -1.59%
COc1cc(/C=N/NC(=O)c2ccc(N3CCCC3=O)cc2)ccc1O -4.06%
CSCCC(NC(=O)COc1ccccc1)C(=O)OCCOc1ccc(F)cc1 (stereo not drawn) -11.3%

inhibition, active:
COC(=O)c1sc(NC(=O)c2ccc(OC)cc2OC)nc1C 57.3%
COc1ccc(C(=O)Nc2ccccc2C(=O)N/N=C/c2ccc(O)c(OC)c2)cc1 97.1%
Cn1c(-c2ccco2)nc2cc3ccccc3cc21 66.2%
OC(CNCc1ccc(Cl)c(Cl)c1)c1ccccc1 (stereo not drawn) 52.7%
O=C(NCC1(N2CCCCC2)CCCCC1)c1ccc(NS(=O)(=O)c2ccc(F)cc2)cc1 52.6%
COc1cccc(C(=O)Nc2ccc(N3CCCC3)cc2)c1 87.6%
CC1CCCCN1S(=O)(=O)c1ccc(S(=O)(=O)N(CC(=O)Nc2ccccc2)Cc2cccs2)cc1 (stereo not drawn) 50.6%
COc1ccc(C(=O)Nc2ccccc2C(=O)N/N=C/c2ccccc2OC)cc1 73.7%
Cc1ccnc(NC(=O)c2ccoc2C)c1 50.8%
